Laboratory results published in PMC4336329 (PLoS ONE, 2015).
About 2,200 (0.71%) of roughly 310,000 compounds showed an effect of 50% or more. The effect is printed as a negative number. Many of the other results were omitted from the sample, so strong results are more common in it than they were.

Molecular target: human ether-à-go-go-related gene (hERG) potassium channel (human, UniProt Q12809)
Assay: primary screen, population patch clamp on CHO cells stably expressing hERG; higher = less effect of the substance

Chain of human ether-à-go-go-related gene (hERG) potassium channel (Q12809 whole entry, looked up): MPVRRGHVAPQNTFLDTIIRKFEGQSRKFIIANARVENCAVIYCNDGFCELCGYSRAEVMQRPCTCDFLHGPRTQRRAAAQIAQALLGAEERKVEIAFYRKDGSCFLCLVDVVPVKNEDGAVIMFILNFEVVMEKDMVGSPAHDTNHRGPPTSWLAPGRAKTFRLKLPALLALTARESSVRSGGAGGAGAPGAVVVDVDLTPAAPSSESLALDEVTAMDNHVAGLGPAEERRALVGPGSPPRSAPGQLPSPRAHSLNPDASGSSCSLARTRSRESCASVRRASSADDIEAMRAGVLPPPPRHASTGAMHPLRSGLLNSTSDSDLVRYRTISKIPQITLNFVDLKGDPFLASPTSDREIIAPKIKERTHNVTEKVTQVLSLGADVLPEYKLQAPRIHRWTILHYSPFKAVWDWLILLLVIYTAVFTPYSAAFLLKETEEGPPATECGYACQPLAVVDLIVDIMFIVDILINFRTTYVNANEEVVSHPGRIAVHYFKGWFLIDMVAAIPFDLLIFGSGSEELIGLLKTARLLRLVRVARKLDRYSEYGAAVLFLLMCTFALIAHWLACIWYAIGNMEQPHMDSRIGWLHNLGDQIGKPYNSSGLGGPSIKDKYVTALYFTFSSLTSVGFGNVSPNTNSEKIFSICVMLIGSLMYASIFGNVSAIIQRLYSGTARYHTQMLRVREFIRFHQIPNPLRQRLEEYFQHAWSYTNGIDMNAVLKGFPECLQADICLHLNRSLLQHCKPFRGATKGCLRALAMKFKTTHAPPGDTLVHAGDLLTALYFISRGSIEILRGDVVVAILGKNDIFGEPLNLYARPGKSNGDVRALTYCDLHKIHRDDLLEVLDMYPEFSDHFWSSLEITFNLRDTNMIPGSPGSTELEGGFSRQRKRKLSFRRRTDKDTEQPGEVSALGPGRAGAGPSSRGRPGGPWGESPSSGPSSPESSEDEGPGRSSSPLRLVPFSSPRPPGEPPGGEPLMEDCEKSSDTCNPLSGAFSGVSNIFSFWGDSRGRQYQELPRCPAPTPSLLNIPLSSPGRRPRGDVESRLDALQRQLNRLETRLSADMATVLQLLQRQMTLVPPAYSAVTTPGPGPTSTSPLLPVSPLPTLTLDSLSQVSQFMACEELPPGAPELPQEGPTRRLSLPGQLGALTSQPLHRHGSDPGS

| Compound | hERG current change (%, negative = inhibition) at 1uM [%] |
| --- | --- |
| COc1ccc(-c2nc(-c3ccc4c(c3)OCO4)[nH]c2-c2ccc(OC)cc2)cc1 | 14.7 |
| O=C(NC1CCCCC1)N1CCC(c2nc3ccc(Cl)cc3[nH]2)CC1 | 6.29 |
| CC(=O)c1ccc2c(c1)OCCOCCOc1ccccc1OCCOCCO2 | -82.5 |
| C=CCOc1ccccc1CN1CCC(Oc2ccc(C(=O)N3CCCCC3)cc2)CC1 | -3.91 |
| [O-][Cl+3]([O-])([O-])[O-].c1ccc(-c2cc(-c3ccccc3)[n+](-c3ccccc3)c(-c3ccccc3)c2)cc1 | -27.7 |
| O=C(Cn1cnc2c(NC(=O)OCc3ccccc3)ncnc21)NCc1ccccn1 | 0.393 |
| O=C(/C=C/c1ccc(F)cc1)N1CCN(c2ncccn2)CC1 | 18.1 |
| CCc1ccc(NC2=CC(=O)CC(c3ccco3)C2)cc1 (stereo not shown) | 12.9 |
| COc1ccc(NC(=O)CSc2nc3ccccc3c(=O)n2CCCN2CCC(C)CC2)c(OC)c1 | -72.1 |
| O=C(c1ccc(OC2CCN(CCCc3ccccc3)CC2)cc1)N1CCCC1 | -55.2 |
| CCC(CC)c1nnc(NC(=O)c2cccc(S(=O)(=O)N3CCc4ccccc43)c2)s1 | 13.3 |
| COc1cc(Nc2c3ccccc3nc3ccccc23)cc(OC)c1OC | -32.7 |
| O=C(Cn1nc(C(F)F)cc1C1CC1)NCCC1=CCCCC1 | 9.48 |
| O=C(OCc1cnc(Cl)s1)c1cccc(Cl)c1 | -5.8 |
| Cc1ccccc1C(=O)Nc1ccnc(-c2ccncc2)n1 | 14.1 |
| Cc1cc(=O)[nH]c2ccc(S(=O)(=O)NC3CCCCC3)cc12 | 7.42 |
| CCNC(=S)NC1CC2CCCC(C1)N2Cc1ccc(C)cc1 (stereo not shown) | -12.3 |
| O=C(Nc1ccccc1N1CCCC1)c1cc(S(=O)(=O)N2CCOCC2)ccc1Cl | -9.58 |
| COc1ccc(CC2(CO)CCN(Cc3ccncc3)CC2)cc1 | 7.36 |
| C/C(Cn1nc([N+](=O)[O-])cc1C)=N\NC(=O)COc1ccc(Cl)cc1Cl | -51.3 |
| CCOC(=O)NNC(=O)CCn1c2c(c3ccccc31)CCCC2 | 6.89 |
| Cc1nc2scc(-c3ccco3)c2c(=O)n1/N=C/N(C)C | 5.8 |
| CC1=C(C(=O)Nc2cccc(C(=O)NCc3ccc(F)cc3)c2)SCCO1 | 15.3 |
| COCCn1c(SCC(=O)NC2(C#N)CCCCC2)nc2ccccc2c1=O | -12.8 |
| COc1ccc(C(=O)c2c3ccc(C(F)(F)F)cc3[n+]([O-])n2CCCC(N)=O)cc1 | -21.6 |
